Sampled rows, rich in hits. Any-hit rate of the full collection: about 5.2%.
A3A deaminase = blocks human APOBEC3A ssDNA deamination; P31941; recombinant A3A, FAM/TAMRA ssDNA deamination fluorescence; inhibition, % at 20 µM; actives 0.41% (n = 330,000); AID 493011;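 active means at least 40% inhibition at 20 µM here, with at most 30% in a related deaminase screen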
PfM18AAP inh = blocks P. falciparum M18 aspartyl aminopeptidase; recombinant PfM18AAP, H-Glu-NHMec fluorogenic cleavage; inhibition, % at 7.35 µM; actives 1.2% (n = 290,000);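 active means inhibition above the campaign mean inhibition over all tested compounds plus 3 SD, cut at about 28% in these data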
NRP1-CendR mod = NRP-1/CendR interaction modulation | FAM-RPARPAR peptide binding to NRP-1, fluorescence polarization | O14786 | actives 0.85% (n = 360,000) | AID 602438 | inhibition, % at 25 µM;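 active means inhibition or corrected inhibition above about 18%, plus a signal ratio from 0.5 to 1.5, limit read from the data, passing the limit was not always enough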
Target sequence (O14786 whole entry, looked up): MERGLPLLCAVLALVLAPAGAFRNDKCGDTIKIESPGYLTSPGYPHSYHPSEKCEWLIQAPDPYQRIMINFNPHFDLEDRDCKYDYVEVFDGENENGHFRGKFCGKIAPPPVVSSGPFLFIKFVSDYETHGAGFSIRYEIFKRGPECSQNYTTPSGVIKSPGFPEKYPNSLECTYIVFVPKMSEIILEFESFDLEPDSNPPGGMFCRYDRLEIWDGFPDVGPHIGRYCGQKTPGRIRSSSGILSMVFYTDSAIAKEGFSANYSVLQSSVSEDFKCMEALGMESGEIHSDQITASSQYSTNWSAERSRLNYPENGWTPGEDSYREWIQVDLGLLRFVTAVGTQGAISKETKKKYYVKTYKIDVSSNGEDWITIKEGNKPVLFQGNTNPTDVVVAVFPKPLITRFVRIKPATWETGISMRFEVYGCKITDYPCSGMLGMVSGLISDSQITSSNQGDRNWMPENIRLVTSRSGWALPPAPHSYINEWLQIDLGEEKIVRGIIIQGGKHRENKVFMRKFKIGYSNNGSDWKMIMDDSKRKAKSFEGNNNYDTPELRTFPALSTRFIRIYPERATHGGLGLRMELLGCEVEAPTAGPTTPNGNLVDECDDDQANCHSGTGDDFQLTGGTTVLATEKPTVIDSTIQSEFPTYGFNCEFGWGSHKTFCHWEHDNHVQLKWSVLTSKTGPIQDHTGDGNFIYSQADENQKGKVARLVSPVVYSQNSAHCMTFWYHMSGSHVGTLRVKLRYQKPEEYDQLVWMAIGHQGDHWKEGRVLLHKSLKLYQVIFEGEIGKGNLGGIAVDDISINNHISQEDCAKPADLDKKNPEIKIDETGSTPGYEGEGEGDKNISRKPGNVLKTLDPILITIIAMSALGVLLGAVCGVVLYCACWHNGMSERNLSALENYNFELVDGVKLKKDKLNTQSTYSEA
A3G deaminase = inhibitors of human APOBEC3G DNA deaminase. recombinant A3G, ssDNA deamination FAM/TAMRA fluorescence. actives 0.28% (n = 330,000). AID 493012. Q9HC16. inhibition, % at 20 µM;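 active means inhibition of at least 40% at 20 µM, with no more than 30% in the related APOBEC3A deaminase screen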
ALR inh = inhibitors of human sulfhydryl oxidase ALR | P55789 | purified ALR, DTT oxidation, H2O2 HRP-luminol luminescence | inhibition, % (test concentration not listed) | actives 3.8% (n = 290,000) | AID 485317;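 active means mean replicate inhibition above about 79%, with every replicate also reaching it, limit read from the data; inconclusive means only one of the two criteria met; inactive means mean below limit and not every replicate reaching it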
Yeast superoxide = yeast age-related superoxide inhibition as caloric restriction mimetic | AID 2690 | superoxide response (% of plate mean), % at 10 µM | S. cerevisiae aged cells, superoxide DHE fluorescence; stronger effect = lower value | actives 0.18% (n = 330,000);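 active means superoxide response under a set limit, about three screen SD below normal, cut at about 65% in these data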;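 further: yeast aged for seven days with compound at 30 °C before DHE staining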
A number is an active result; n = inactive; u = inconclusive; x = not tested or not shown.

SMILES | A3A deaminase | PfM18AAP inh | NRP1-CendR mod | A3G deaminase | ALR inh | Yeast superoxide
Cc1[nH]c2ccccc2c1N=Nc1cc(C(=O)O)cc(C(=O)O)c1 | n | n | n | n | n | n
C#CCNC(=O)C[C@@H]1C[C@@]2(C(=O)OCC)CCC=C2N(Cc2ccc(Cl)cc2Cl)C1=O | x | x | n | x | x | x
Cc1ccc(SCC(=O)NCC2COc3ccccc3O2)cc1 (stereo not drawn) | n | x | n | n | n | n
CCC(C)NC(=O)CS(=O)Cc1nc(-c2cccc(OC)c2)oc1C (stereo not drawn) | n | n | n | n | 99 | n
CC(=O)C[C@H]1c2cc(C(F)(F)F)ccc2S(=O)(=O)N1C1CCCCC1 | n | x | 27 | n | n | n
OC(COc1ccccc1)CN1CCCCCC1 (stereo not drawn) | n | n | n | n | n | n
COc1ccc(S(=O)(=O)N(C)CC(=O)NCc2cccnc2)cc1C | n | n | n | n | n | n
O=C(CN1C(=O)NC2(CCCC2)C1=O)Nc1ccccc1N1CCCCC1 | n | x | n | n | n | n
O=C(O)CCc1ccc(-c2ccc(Cl)cc2)n1Cc1ccco1 | n | n | n | n | n | n
CSc1cccc(CN2CCC(CO)(Cc3cccc(C(F)(F)F)c3)CC2)c1 | n | n | 30 | n | n | n
O=C(O)c1cccc(S(=O)(=O)Nc2ccc3oc(=O)sc3c2)c1 | n | 41.5 | n | n | n | n
CCn1c(-c2cc(-c3ccc(C)c(C)c3)nc3ccccc23)n[nH]c1=S | n | n | x | n | n | n
CCC(C)c1ccc(-n2c(=O)c3ccccc3n3c(=S)[nH]nc23)cc1 (stereo not drawn) | n | n | n | n | n | n
COc1ccc(OC)c(NC(=O)C2CC(=O)N(c3ccccc3)C2)c1 (stereo not drawn) | n | n | n | n | n | n
Cc1ccc(Nc2cc(C)nc3ccc(C)cc23)cc1 | n | n | 21.0 | n | n | n
Cc1nc2c(OCCOc3ccccc3)cccn2c1N(C)C(=O)CCC1CCCC1 | x | x | n | x | x | x
O=C(C1=C(O)C(=O)N(CCCN2CCOCC2)C1c1ccc(Cl)cc1)c1cc2ccccc2o1 (stereo not drawn) | n | n | x | n | 92 | n
CCCCCCCN1C(Nc2ccccc2)=NC[C@@H]1Cc1ccccc1 | n | n | 26 | n | n | n
CN1C(=O)CC(NNC(=O)c2ccc(Cl)cc2)C1=O (stereo not drawn) | n | n | n | n | 89.6 | n
CC1CCc2c(nc3ncnn3c2N2CCN(c3ccccc3F)CC2)C1 (stereo not drawn) | n | x | n | n | n | n
O=C(NCc1ccco1)c1csc2c1CCCC2 | n | n | n | n | n | n
CN(C)CCNC(=O)c1cc2ccccc2oc1=O | n | n | n | n | n | n
COc1ccccc1OCC(=O)Nc1cc(NC(=O)COc2ccccc2OC)cc(C(=O)O)c1 | n | n | n | n | 98 | n
O=C(Cc1ccc([N+](=O)[O-])cc1)Nc1cccc(C(=O)N2CCCC2)c1 | n | x | n | n | n | n
CCSc1nnc(CCNC(=O)OC(C)(C)C)o1 | n | n | n | n | n | n
SMILES | A3A deaminase | PfM18AAP inh | NRP1-CendR mod | A3G deaminase | ALR inh | Yeast superoxide
CCOC(=O)C1CCCN(Cc2cc(=O)oc3cc(C)c(C)cc23)C1 (stereo not drawn) | n | n | n | n | n | n
CN1CCN(S(=O)(=O)c2ccc(NC(=O)c3cccs3)cc2)CC1 | n | n | 22 | n | n | n
CCCCn1c(CCNC(=O)c2ccco2)nc2ccccc21 | n | n | n | n | n | n
COc1ccc(-c2csc(C(O)c3ccccc3)n2)cc1 (stereo not drawn) | x | x | n | x | x | x
CC(=O)Nc1cccc(NC(=O)CSc2nc(=O)n(Cc3ccncc3)c3c2CCC3)c1 | n | x | n | n | 98.9 | n
O=S(=O)(c1ccccc1)c1cc(O)ccc1O | n | n | n | n | 98 | n
CCCCNC(=O)NNC(=O)c1ccoc1C | n | n | n | n | n | n
O=C(CSc1nc2ccccc2[nH]1)N1CCN(c2ccccc2)CC1 | n | n | n | n | 98.6 | n
O=C1[C@@H]2Cc3c([nH]c4ccccc34)C(c3ccc(Cl)cc3)N2C(=O)CN1CCO (stereo partly drawn) | n | n | n | n | 99.0 | n
CCOc1ccc(NC(=O)CSc2ncn[nH]2)c([N+](=O)[O-])c1 | n | 30 | n | n | n | n
CCOc1ccc(S(=O)(=O)NCC(=O)NC2CCCCC2)cc1 | n | x | n | n | 91 | n
Cc1cc(NC(=O)CSc2nnc(C(C)N(C)C)n2Cc2ccccc2)no1 (stereo not drawn) | n | n | n | n | n | n
COc1cc(/C=N/NC(=O)c2cc3c(ccc4ccccc43)o2)cc(OC)c1O | n | 31.6 | n | n | n | n
CN(C)c1ccc(-c2n[nH]c(=S)n2-c2ccccc2)cc1 | n | n | n | n | 95 | n
O=S(=O)(c1cccc(-c2n[nH]c(=S)n2-c2ccccc2Cl)c1)N1CCOCC1 | n | x | n | n | 99 | n
COc1ccccc1/C=C1\SC(=S)N(NS(=O)(=O)c2ccc(C)cc2)C1=O | n | n | n | n | 97 | n
CCOC(=O)c1nn(-c2ccc3c(c2)OCO3)cc1O | n | n | n | n | 94 | n
CCC(C)(C)n1nnnc1CN1CCc2ccccc21 | n | n | n | n | 98.2 | n
CN(C)c1ccc(/C=C/c2nc3ccccc3c(=O)n2-c2ccc(C(=O)O)cc2)cc1 | n | n | n | n | 99 | n
COc1cc(C2N(C)CCC3(OCCO3)C2(C)C)cc(OC)c1OC (stereo not drawn) | n | n | n | n | n | n
COc1ccc(-c2nc(CSCC(=O)N3CCN(c4cccc(C)c4)C(C)C3)c(C)o2)cc1OC (stereo not drawn) | n | n | n | n | 99 | n
Nc1ccc(N=Nc2ccccc2O)c(N)c1 | n | x | n | n | 83 | n
Cc1[nH]c2ccccc2c1C(=O)CN1CCCC1 | n | n | n | n | n | n
Cc1ccc(NC(=S)N2CCCC(c3nc4ccccc4[nH]3)C2)cc1 (stereo not drawn) | n | n | n | n | n | n
Oc1ccc2oc3c(c2c1)CCCC3 | n | n | 28.4 | n | n | n
SMILES | A3A deaminase | PfM18AAP inh | NRP1-CendR mod | A3G deaminase | ALR inh | Yeast superoxide
O=C(CSc1nnc(-c2ccc3c(c2)OCO3)n1-c1ccccc1)c1ccc(Cl)cc1 | n | n | n | n | n | n
COCCNC(=O)C1(C)CCN(C(=O)c2cccc(C)c2C)C1 (stereo not drawn) | x | x | n | x | x | x
CC1(C(=O)O)COC(c2ccc([N+](=O)[O-])cc2)OC1 (stereo not drawn) | n | n | n | n | n | n
Cc1ccc(C23CC4CC(CC(C(=O)N5CCOCC5)(C4)C2)C3)cc1 | n | n | n | n | n | n
COc1cccc(/C=C2/SC(=O)N(CC(=O)N3CCc4ccccc4C3)C2=O)c1OCC(=O)O | n | n | n | n | 98.3 | n
COc1ccccc1Nc1nc2ccc(C)cc2cc1C#N | n | n | 29 | n | n | n
COC(=O)c1c(NC(=O)Cc2ccccc2)sc2c1CC(C)(C)NC2(C)C | n | 29 | n | n | n | n
CCN1CCN(C(=O)C2CCN(S(=O)(=O)c3cccc4cccnc34)CC2)CC1 | n | x | n | n | 98 | n
Cc1noc(NS(=O)(=O)c2ccc(NC(=O)CSc3nnc(-c4ccccc4)n3C3CCCCC3)cc2)c1C | n | n | n | n | 98.1 | n
O=c1c2ccccc2c(/C=N/NS(=O)(=O)c2ccccc2)c(O)n1-c1ccccn1 | n | n | n | n | 98 | n

Bioassay records from PubChem.
